Assay results reported in PubChem BioAssay (NCI).
This is part of a sample that, as a whole, favours compounds with a hit. Of some 79,000 tested, about 15% had one in any assay. Calls of active or inactive are those of the source. Rule as the data show it: active = growth inhibition above about 70%; inactive = the rest.

What was measured:
[1] = NCI Yeast Anticancer Drug Screen. Data for the rad52 strain (AID 147);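 also: 0% = growth of vehicle-treated control cultures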; settings: S. cerevisiae rad52 mutant growth inhibition, hits give high values
Method in brief: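 Genetically altered yeast (DNA damage repair defect) treated with compound; inhibition calculated relative to vehicle.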

[2] = NCI Yeast Anticancer Drug Screen. Data for the wt1 strain (AID 149);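 also: 0% = growth of vehicle-treated wt1 cultures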; settings: S. cerevisiae wt1 strain (SPY 50644) growth inhibition, hits give high values
Method in brief: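 Growth inhibition read against vehicle controls after compound exposure of the wt1 yeast strain.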

[3] = NCI Yeast Anticancer Drug Screen. Data for the rad50EPP+ strain (AID 151);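 also: 0% = growth of vehicle-treated control cultures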; settings: S. cerevisiae rad50 mutant strain, hits give high values
Method in brief: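 Strain rad50EPP+; compound exposure; % growth inhibition vs vehicle.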

[4] = NCI Yeast Anticancer Drug Screen. Data for the mgt1 strain (AID 153); settings: S. cerevisiae mgt1 mutant growth inhibition, hits give high values
Method in brief: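 Read-out: yeast growth inhibition vs vehicle control. Strain mgt1, drawn from a panel altered in DNA damage repair or cell cycle control.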

[5] = NCI Yeast Anticancer Drug Screen. Data for the rad50 strain (AID 155);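 also: 0% = growth of vehicle-only cultures of the same strain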; settings: S. cerevisiae rad50 strain growth inhibition, hits give high values
Method in brief: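 Readout: growth inhibition relative to vehicle-treated cultures. Compound exposure was carried out in a genetically defined yeast strain deficient in DNA damage repair.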

[6] = NCI Yeast Anticancer Drug Screen. Data for the mec2-1 strain (AID 157); settings: S. cerevisiae mec2-1 strain, hits give high values
Method in brief: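 Cells of the genetically defined mec2-1 yeast strain are incubated with test compound. Inhibition of growth is calculated against vehicle-treated controls.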

[7] = NCI Yeast Anticancer Drug Screen. Data for the rad14 strain (AID 159);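 also: 0% = growth of vehicle-treated control cultures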; settings: S. cerevisiae rad14 strain growth inhibition, hits give high values
Method in brief: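 Growth inhibition vs vehicle controls; genetically altered yeast strain (DNA damage repair defect) treated with test compounds.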

[8] = NCI Yeast Anticancer Drug Screen. Data for the sgs1 mgt1 strain (AID 161);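 also: 0% = growth of cultures given vehicle only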; settings: S. cerevisiae sgs1 mgt1 strain, hits give high values
Method in brief: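 Mutant yeast exposed to compound; growth scored against vehicle-only wells.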

[9] = NCI Yeast Anticancer Drug Screen. Data for the CLN2oe strain (AID 163);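 also: 0% = growth of vehicle-only control cultures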; settings: S. cerevisiae CLN2oe strain, hits give high values
Method in brief: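 Strain altered in cell-cycle control, incubated with compound; growth compared to solvent-treated controls.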

[10] = NCI Yeast Anticancer Drug Screen. Data for the cln2 rad14 strain (AID 165);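 also: 0% = growth equal to vehicle treated cultures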; settings: S. cerevisiae cln2 rad14 strain, hits give high values
Method in brief: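 The screen exposed genetically defined yeast (cln2 rad14) to test compounds and scored growth inhibition relative to vehicle-treated controls.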

[11] = NCI Yeast Anticancer Drug Screen. Data for the bub3 strain (AID 167); settings: S. cerevisiae bub3 mutant strain, hits give high values
Method in brief: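 Readout: yeast growth inhibition, expressed relative to vehicle-only wells. The test organism is a mutant strain from a panel with lesions in DNA repair or checkpoint genes.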

[12] = NCI Yeast Anticancer Drug Screen. Data for the wt2 strain (AID 169);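 also: 0% = growth of vehicle-treated yeast cultures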; settings: S. cerevisiae wt2 strain growth inhibition, hits give high values
Method in brief: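 Steps: yeast strain treated with compound; growth recorded; inhibition calculated relative to cultures given vehicle alone.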

[13] = NCI Yeast Anticancer Drug Screen. Data for the mlh1 strain (AID 171);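 also: 0% = growth of vehicle-treated control cultures of the same strain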; settings: S. cerevisiae mlh1 strain growth inhibition, hits give high values
Method in brief: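 Yeast screen: mutant strain plus compound, growth scored against vehicle control wells.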

[14] = NCI Yeast Anticancer Drug Screen. Data for the sgs1 strain (AID 173);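 also: 0% = growth of vehicle-only control cultures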; settings: S. cerevisiae sgs1 mutant, hits give high values
Method in brief: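 Inhibition of yeast growth served as the measure. The mutant strain was treated with each compound, and growth was normalised to cultures receiving vehicle alone.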

[15] = NCI Yeast Anticancer Drug Screen. Data for the mlh1 rad18 strain (AID 175); settings: S. cerevisiae mlh1 rad18 strain growth inhibition, hits give high values
Method in brief: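 Compound-treated yeast growth, normalised to vehicle controls. Strain bears defined DNA repair mutations.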

[16] = NCI Yeast Anticancer Drug Screen. Data for the rad18 strain (AID 177); settings: S. cerevisiae rad18 mutant growth inhibition, hits give high values
Method in brief: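 Inhibition values reflect reduced yeast growth compared with vehicle-treated controls, using a strain engineered with a DNA damage repair defect.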

[17] = at 5.0 µM (retest, dose inferred, filed as 0.5)
[18] = at 50.0 µM (retest, dose inferred, filed as 5.0)

Measured: growth inhibition

COc1cc2ccccc2c2cc([N+](=O)[O-])oc12
active: [1]; at 1.2 µM 82% | [1]; at 3.7 µM 88% | [1]; at 11.0 µM 91% | [1]; at 33.0 µM 91% | [1]; at 100.0 µM 91% | [3]; at 1.2 µM 82% | [3]; at 3.7 µM 86% | [3]; at 11.0 µM 91% | [3]; at 33.0 µM 90% | [3]; at 100.0 µM 88% | [5]; at 1.2 µM 79% | [5]; at 3.7 µM 88% | [5]; [17] 75% | [5]; at 11.0 µM 92% | [5]; at 33.0 µM 91% | [5]; [18] 76% | [5]; at 50.0 µM 78.2% | [5]; at 100.0 µM 88% | [6]; at 100.0 µM 78% | [7]; at 1.2 µM 91% | [7]; at 3.7 µM 93% | [7]; at 11.0 µM 95% | [7]; at 33.0 µM 94% | [7]; at 100.0 µM 93% | [8]; [17] 73% | [8]; [18] 76% | [10]; [17] 91% | [10]; [18] 84% | [10]; at 50.0 µM 84.3% | [14]; at 1.2 µM 79% | [14]; at 3.7 µM 84% | [14]; at 11.0 µM 89% | [14]; at 33.0 µM 89% | [14]; at 100.0 µM 89% | [15]; [17] 89% | [15]; [18] 88% | [15]; at 50.0 µM 88.3%
inactive: [2]; at 1.2 µM 4% | [2]; at 3.7 µM 6% | [2]; at 11.0 µM 15% | [2]; at 33.0 µM 29% | [2]; at 100.0 µM 36% | [4]; at 1.2 µM 2% | [4]; at 3.7 µM 11% | [4]; at 11.0 µM 26% | [4]; at 33.0 µM 43% | [4]; at 100.0 µM 59% | [6]; at 1.2 µM 23% | [6]; at 3.7 µM 39% | [6]; [17] 45% | [6]; at 11.0 µM 55% | [6]; at 33.0 µM 65% | [6]; [18] 62% | [6]; at 50.0 µM 53% | [8]; at 50.0 µM 60.9% | [9]; at 1.2 µM -8% | [9]; at 3.7 µM -6% | [9]; at 11.0 µM 4% | [9]; at 33.0 µM 19% | [9]; at 100.0 µM 24% | [11]; at 1.2 µM -21% | [11]; at 3.7 µM -21% | [11]; [17] 2% | [11]; at 11.0 µM -1% | [11]; at 33.0 µM 5% | [11]; [18] 14% | [11]; at 50.0 µM 3.55% | [11]; at 100.0 µM 7% | [12]; at 1.2 µM 5% | [12]; at 3.7 µM 11% | [12]; at 11.0 µM 23% | [12]; at 33.0 µM 36% | [12]; at 100.0 µM 51% | [13]; at 1.2 µM 7% | [13]; at 3.7 µM 10% | [13]; at 11.0 µM 21% | [13]; at 33.0 µM 41% | [13]; at 100.0 µM 60%

C[C@]12CC[C@H](O)CC1=CC[C@@H]1[C@@H]2CC[C@]2(C)C(=O)CC[C@@H]12
active: [1]; at 100.0 µM 90% | [2]; at 100.0 µM 87% | [4]; at 100.0 µM 96% | [5]; at 33.0 µM 78% | [5]; [18] 98% | [5]; at 50.0 µM 88.5% | [5]; at 100.0 µM 91% | [6]; at 33.0 µM 79% | [6]; [18] 98% | [6]; at 50.0 µM 87.8% | [6]; at 100.0 µM 90% | [7]; at 33.0 µM 77% | [7]; at 100.0 µM 96% | [8]; [18] 80% | [8]; at 50.0 µM 88.1% | [9]; at 100.0 µM 94% | [10]; [18] 75% | [10]; at 50.0 µM 88.5% | [11]; at 33.0 µM 72% | [11]; [18] 78% | [11]; at 50.0 µM 86.2% | [11]; at 100.0 µM 92% | [12]; at 100.0 µM 92% | [13]; at 100.0 µM 97% | [14]; at 33.0 µM 77% | [14]; at 100.0 µM 97% | [15]; [18] 99% | [15]; at 50.0 µM 87.7% | [16]; at 33.0 µM 78% | [16]; at 100.0 µM 95%
inactive: [1]; at 1.2 µM -54% | [1]; at 3.7 µM -47% | [1]; at 11.0 µM -46% | [1]; at 33.0 µM 69% | [2]; at 1.2 µM -44% | [2]; at 3.7 µM -65% | [2]; at 11.0 µM -70% | [2]; at 33.0 µM 50% | [3]; at 1.2 µM -64% | [3]; at 3.7 µM 4% | [3]; at 11.0 µM 0% | [3]; at 33.0 µM 36% | [3]; at 100.0 µM 65% | [4]; at 1.2 µM -65% | [4]; at 3.7 µM -68% | [4]; at 11.0 µM -62% | [4]; at 33.0 µM 52% | [5]; at 1.2 µM -73% | [5]; at 3.7 µM -41% | [5]; [17] 58% | [5]; at 11.0 µM -57% | [6]; at 1.2 µM -94% | [6]; at 3.7 µM -71% | [6]; [17] 56% | [6]; at 11.0 µM -66% | [7]; at 1.2 µM -57% | [7]; at 3.7 µM -52% | [7]; at 11.0 µM -39% | [8]; [17] -7% | [9]; at 1.2 µM -16% | [9]; at 3.7 µM 2% | [9]; at 11.0 µM 8% | [9]; at 33.0 µM 54% | [10]; [17] 64% | [11]; at 1.2 µM -23% | [11]; at 3.7 µM -36% | [11]; [17] 20% | [11]; at 11.0 µM -17% | [12]; at 1.2 µM -52% | [12]; at 3.7 µM -42% | [12]; at 11.0 µM -37% | [12]; at 33.0 µM 59% | [13]; at 1.2 µM -51% | [13]; at 3.7 µM -81% | [13]; at 11.0 µM -49% | [13]; at 33.0 µM 37% | [14]; at 1.2 µM -75% | [14]; at 3.7 µM -56% | [14]; at 11.0 µM -65% | [15]; [17] 37% | [16]; at 1.2 µM -29% | [16]; at 3.7 µM -24% | [16]; at 11.0 µM -7%
